PAFAH2 inh = PAFAH2 enzyme inhibitors, primary screen, biochemical, fluorescence polarization, human; Platelet-activating factor acetylhydrolase 2, cytoplasmic (Homo sapiens), Q99487; AID 492956, 2010; recombinant PAFAH2, FP-rhodamine activity probe; inhibition, % at 3.39 µM; actives 0.99% (n = 340,000);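 active means inhibition above the mean over all tested compounds plus 3 SD, cut at about 30% in these data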;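 further: inhibitors block probe labeling of enzyme so polarization drops; 0% = enzyme with DMSO and 100% = wells lacking PAFAH2 protein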
PAFAH1B3 inh = PAFAH1B3 enzyme inhibitors, primary screen, biochemical, fluorescence polarization, human. recombinant PAFAH1B3, FP-rhodamine probe. inhibition, % at 3.39 µM. actives 0.28% (n = 340,000). AID 492972, 2010;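 active means inhibition above the screen-wide average of all tested compounds plus 3 SD, cut at about 25% in these data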;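 further: 0% = enzyme with DMSO only and 100% = wells lacking PAFAH1B3 protein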
pPAFAH FP inh = pPAFAH enzyme inhibitors, primary screen, biochemical, fluorescence polarization, human; Platelet-activating factor acetylhydrolase (Homo sapiens), Q13093; recombinant pPAFAH, FP-rhodamine probe fluorescence polarization; inhibition, % at 3.39 µM; actives 1.5% (n = 330,000); AID 463082, 2010;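 active means inhibition above the mean inhibition across the screen plus 3 SD, cut at about 25% in these data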;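 further: inhibitors block binding of the rhodamine activity-based probe so polarization drops; 0% = enzyme with DMSO and 100% = wells lacking pPAFAH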
PAFAH1B2 FP inh = PAFAH1B2 enzyme inhibitors, primary screen, biochemical, fluorescence polarization, human; Platelet-activating factor acetylhydrolase IB subunit alpha2 (Homo sapiens), P68402; recombinant PAFAH1B2, FP-rhodamine activity probe; inhibition, % at 3.39 µM; actives 1.2% (n = 340,000); AID 492953, 2010;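 active means inhibition above the mean of all tested compounds plus 3 SD, cut at about 24% in these data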;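 further: 0% = enzyme with DMSO and 100% = wells lacking PAFAH1B2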
DAGLB inhibitor = DAGLB lipase inhibitors, primary screen, biochemical, fluorescence, HTS; actives 0.059% (n = 340,000); HEK293T DAGLB membrane lysate, EnzChek fluorogenic substrate; AID 504411, 2011; inhibition, % at 5.17 µM; Diacylglycerol lipase-beta (Homo sapiens), Q8NCG7; in the data active means inhibition above about 34%;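 further: 0% = enzyme with vehicle and 100% = wells lacking enzyme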
HTRA1 inh = HTRA1 serine protease inhibitors, primary screen, biochemical, fluorescence polarization, HTS; Q92743; recombinant HTRA1, FP-rhodamine activity-based probe; inhibition, % at 5.96 µM; actives 0.5% (n = 340,000); AID 504803, 2011; in the data active means inhibition above about 36%;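 further: 0% = enzyme with DMSO and 100% = wells lacking enzyme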
Target sequence (Q92743 whole entry, looked up): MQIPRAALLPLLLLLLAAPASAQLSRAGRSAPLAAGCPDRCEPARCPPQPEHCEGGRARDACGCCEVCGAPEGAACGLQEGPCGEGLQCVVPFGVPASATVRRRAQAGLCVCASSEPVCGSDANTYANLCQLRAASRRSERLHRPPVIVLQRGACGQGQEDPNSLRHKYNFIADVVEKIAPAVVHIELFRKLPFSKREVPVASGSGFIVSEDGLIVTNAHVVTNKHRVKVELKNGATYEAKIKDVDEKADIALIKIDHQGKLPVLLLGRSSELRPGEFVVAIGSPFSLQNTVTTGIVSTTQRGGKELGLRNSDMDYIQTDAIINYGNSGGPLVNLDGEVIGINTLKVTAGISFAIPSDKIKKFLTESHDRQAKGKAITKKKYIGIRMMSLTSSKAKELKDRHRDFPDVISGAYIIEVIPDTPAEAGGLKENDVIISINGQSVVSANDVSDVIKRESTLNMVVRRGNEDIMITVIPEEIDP
pPAFAH confirm = pPAFAH (PLA2G7) enzyme inhibitors, confirmation, biochemical, fluorescence polarization, human; shares compounds with pPAFAH FP inh; recombinant pPAFAH, FP-Rh probe fluorescence polarization; inhibition, % at 3.39 µM; actives 72% (n = 2,300); AID 463230, 2010;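 active means mean inhibition of the triplicate above the hit cutoff set for the earlier primary screen, cut at about 25% in these data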;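 further: 0% = enzyme with DMSO and 100% = wells lacking pPAFAH enzyme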
An asterisk follows results filed as active; . = no result given. Shown are actives, neighbours in structure and some others; about 2.8% of the full set was active somewhere.

SMILES	PAFAH2 inh	PAFAH1B3 inh	pPAFAH FP inh	PAFAH1B2 FP inh	DAGLB inhibitor	HTRA1 inh	pPAFAH confirm
COc1ccc(NC(=O)CS(=O)(=O)Cc2ccccc2)c([N+](=O)[O-])c1	15	3	7	0	1	4	.
CC(=O)Nc1ccc(S(=O)(=O)N2c3ccccc3NC(=O)CC2C)c(Cl)c1 (stereo not given)	.	.	2	.	.	.	.
CC1CC1C(=O)OCC(=O)Nc1ccc(N=Nc2ccccc2)cc1 (stereo not given)	85*	4	69*	3	20	16	65*
O=C(NCc1ccco1)c1cccc2c1C(=O)c1ccc(/C=C/c3ccccc3)cc1S2(=O)=O	4	1	39*	3	8	-37	32*
Cc1cccnc1NC(=O)CN1C(=O)NC(C)(c2ccc3ccccc3c2)C1=O (stereo not given)	-1	2	2	2	3	4	.
CCOc1ccc(OCC(=O)Nc2ccc(S(N)(=O)=O)cc2)cc1	-3	3	4	3	-2	-4	.
Cc1[nH]c(C)c(S(=O)(=O)NCC(C)c2ccccc2)c1C(=O)N1CCCCC1 (stereo not given)	2	3	24	5	2	7	.
N=C1/C(=C\c2ccc(OC(=O)c3ccccc3Cl)cc2)C(=O)N=C2SC(N3CCOCC3)=NN12	8	16	36*	5	4	-16	33*
Cc1ccc(NS(=O)(=O)c2ccc(-c3cnc(C4CC4)o3)cc2)c(C)c1	4	14	53*	2	-2	-50	46*
COc1cc(/C=C/C(=O)O)cc(OC)c1OC	-4	3	3	-4	1	1	.
CN1/C(=C\C=C2/C(=O)Oc3ccccc3C2=O)C(C)(C)c2ccccc21	.	.	35*	.	.	.	-60
COc1cc(OC)c2cc(C(=O)N/N=C/c3cccc(OC)c3O)[nH]c2c1	-11	16	18	11	7	15	.
COc1cc([N+](=O)[O-])cc(/C=N/NC(=O)C(C)Nc2cccc3ccccc23)c1O (stereo not given)	2	14	40*	8	20	19	59*
O=C(NCc1ccc(F)cc1)C(c1ccccc1)c1ccccc1	-4	3	-3	-1	-8	0	.
COC(=O)c1ccc(-n2c(C)cc(/C=N/Nc3nc(C)cc(=O)[nH]3)c2C)cc1	4	7	67*	1	-2	18	89*
OCC(O)/C=N/Nc1nc(Nc2ccccc2)nc(Nc2ccccc2)n1 (stereo not given)	1	0	39*	-4	2	-6	20
O=C(COC(=O)c1ccc(NS(=O)(=O)c2cccs2)cc1)NCc1ccco1	40*	-4	42*	3	1	-10	29*
N#CCOC(=O)c1sccc1-n1cccc1	-14	10	-2	11	-2	18	.
NS(=O)(=O)c1ccc(NC(=O)COC(=O)CCCN2C(=O)c3cccc4cccc(c34)C2=O)cc1	-6	-3	0	4	0	-5	.
O=C1CC(=C2c3ccccc3-c3ccccc32)C(=O)N1CCCCN1CCN(c2ccccc2)CC1	4	-4	41*	-1	27	-12	19
O=C(COC(=O)c1c2c(nc3ccccc13)/C(=C/c1cccc([N+](=O)[O-])c1)CCC2)NC1CCS(=O)(=O)C1 (stereo not given)	-15	-8	38*	-2	-1	-64	44*
CN(CC(=O)Nc1ccc(Cl)cc1)CC(=O)N1CCc2ccccc21	.	.	.	.	-7	8	.
C#C[C@]1(O)CC[C@H]2[C@@H]3[C@H](C)CC4=C(CCC(=O)C4)[C@H]3CC[C@@]21C	.	.	-4	.	.	.	.
COc1ccc(CC(=O)N/N=C(\C)CC(=O)Nc2ccc(N(C)C)cc2)cc1OC	6	7	0	-1	-1	6	.
C=CCOc1c(Br)cc(C2C3=C(CCCC3=O)N(C)C3=C2C(=O)CCC3)cc1OCC	9	-2	39*	4	0	2	5
SMILES	PAFAH2 inh	PAFAH1B3 inh	pPAFAH FP inh	PAFAH1B2 FP inh	DAGLB inhibitor	HTRA1 inh	pPAFAH confirm
Cc1cc(C)n2c(SC/C(O)=C(\C#N)c3nc4ccccc4[nH]3)nnc2n1	9	4	35*	5	1	28	24
Cc1ccc(N2C(=O)c3ccccc3C2C(=O)c2ccc(O)cc2O)cc1 (stereo not given)	9	9	47*	0	1	-32	5
COC(=O)/C=C/c1c(C)nc(NCc2ccccc2)nc1Cl	4	10	5	6	-2	-8	.
Oc1ccc(N=Nc2ccc3ccccc3c2)cc1	-1	7	7	7	14	18	.
COc1ccc(OC)c(CNC(=O)Cc2c(C(=O)O)[nH]c3ccc(Cl)cc23)c1	4	0	-1	10	1	-4	.
Cc1ccc(S(=O)(=O)N2[C@@H](c3ccc(C(C)(C)C)cc3)C(C(=O)O)=CC[C@H]2c2ccc(Cl)cc2)cc1	-2	-6	37*	90*	8	-134	54*
OC(CNCC1CCCO1)Cn1c2ccc(Cl)cc2c2cc(Cl)ccc21 (stereo not given)	-13	-6	41*	1	-4	-14	34*
COc1ccc(S(=O)(=O)c2c(N)n(Cc3ccco3)c3nc4ccccc4nc23)cc1	19	7	36*	-2	1	6	9
CC(C)(C)c1cc(C(=O)N/N=C/c2ccc(F)cc2)n(-c2ccccc2)n1	1	-4	6	21	-3	-21	.
O=c1nc2s/c(=C\c3ccco3)c(=O)n2nc1Cc1ccc(F)cc1	4	8	40*	0	2	0	19
O=C(NCc1ccco1)c1sc(=S)n2c1[nH]c(=O)c1ccccc12	30	19	47*	18	13	7	61*
COCCn1c(SCC(=O)N2CCCCC2)nc2c(c1=O)SC(C)C2 (stereo not given)	-2	7	-4	-4	0	2	.
O=C(CCN1CCCCO1)N1CCCC(Nc2ccc(F)cc2)C1 (stereo not given)	7	7	-1	1	-1	-6	.
Cc1ccc(S(=O)(=O)NCCC(=O)NCCCSc2ccccc2)cc1	-2	-2	4	1	-2	-10	.

Bioassay records (PubChem)
